The text below walks through data of PubChem BioAssay AID588458 (Sanford-Burnham Center for Chemical Genomics, 2011).

The whole screen tested about 360,000 compounds, of which about 3,000 (0.83%) were called active. The full list was thinned out, with actives kept by preference. Unmarked numbers belong to inactive results. Cut-off read from the data, not from the text of the source: active = inhibition above about 50%; inactive = the rest.

The assay deals with DNA (cytosine-5)-methyltransferase 1 (Homo sapiens) (UniProt P26358). Put plainly: human DNMT1 methyltransferase inhibitors, primary screen, biochemical, molecular beacon, fluorescence, HinP1I cleavage, uHTS (AID 588458). Particulars: at 10 µM, active compounds read high.
Sequence of DNA (cytosine-5)-methyltransferase 1 (Homo sapiens) (P26358 504-1616 limits assumed): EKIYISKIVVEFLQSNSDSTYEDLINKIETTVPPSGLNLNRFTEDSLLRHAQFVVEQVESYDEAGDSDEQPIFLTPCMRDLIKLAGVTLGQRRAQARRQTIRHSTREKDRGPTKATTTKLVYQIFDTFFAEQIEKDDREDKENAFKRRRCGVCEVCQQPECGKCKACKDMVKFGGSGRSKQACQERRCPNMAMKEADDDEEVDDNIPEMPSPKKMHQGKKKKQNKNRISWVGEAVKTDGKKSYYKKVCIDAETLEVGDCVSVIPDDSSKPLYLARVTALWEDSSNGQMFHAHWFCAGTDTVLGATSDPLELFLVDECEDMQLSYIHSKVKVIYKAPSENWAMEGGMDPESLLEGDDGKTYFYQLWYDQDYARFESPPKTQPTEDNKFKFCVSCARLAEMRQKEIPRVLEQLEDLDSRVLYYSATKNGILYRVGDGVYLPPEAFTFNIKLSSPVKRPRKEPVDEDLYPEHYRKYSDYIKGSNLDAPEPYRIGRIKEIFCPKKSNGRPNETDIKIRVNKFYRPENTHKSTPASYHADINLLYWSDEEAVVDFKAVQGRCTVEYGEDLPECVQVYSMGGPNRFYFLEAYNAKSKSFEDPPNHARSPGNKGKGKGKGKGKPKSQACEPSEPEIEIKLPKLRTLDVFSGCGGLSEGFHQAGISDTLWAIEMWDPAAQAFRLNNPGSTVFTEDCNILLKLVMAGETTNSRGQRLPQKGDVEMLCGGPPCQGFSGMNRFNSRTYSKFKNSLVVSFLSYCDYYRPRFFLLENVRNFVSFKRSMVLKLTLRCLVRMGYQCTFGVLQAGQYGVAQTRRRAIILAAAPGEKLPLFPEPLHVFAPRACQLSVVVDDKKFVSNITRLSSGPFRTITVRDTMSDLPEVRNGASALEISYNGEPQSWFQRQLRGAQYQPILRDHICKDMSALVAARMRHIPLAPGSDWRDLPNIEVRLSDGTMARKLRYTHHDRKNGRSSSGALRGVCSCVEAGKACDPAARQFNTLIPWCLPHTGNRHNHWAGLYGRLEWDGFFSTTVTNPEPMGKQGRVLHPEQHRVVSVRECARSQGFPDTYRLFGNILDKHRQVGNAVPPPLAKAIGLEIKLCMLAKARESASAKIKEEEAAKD
As for `CC(=O)Nc1cccc(C(=O)OCC(=O)Nc2nnc(-c3ccccc3)o2)c1`, the inhibition (reported as % activation of signal) is 1.02%.
As to `N#Cc1c(C(F)(F)F)cc(-c2cccs2)nc1N1CCCCC1`, the inhibition (reported as % activation of signal) is -1.64%.
On to `OC[C@H]1O[C@@H](c2nc(-c3nc(-c4ccc(F)cc4)no3)cs2)[C@H](O)[C@@H](O)[C@H]1O`, for which the inhibition (reported as % activation of signal) is 0.63%.
As to `CCOC(=O)c1c(NC(=S)NC(=O)/C=C/c2cccs2)sc(C)c1C`, the inhibition (reported as % activation of signal) is 58.9% (active).
Consider `CC1CN(C(=O)c2ccccc2NS(=O)(=O)c2cccc([N+](=O)[O-])c2)CC(C)O1` (stereo not given), for which the inhibition (reported as % activation of signal) was 65.4% (active).
As to `O=C(NNC1=NCCC1)c1cccc(S(=O)(=O)N2CCCCC2)c1`, the inhibition (reported as % activation of signal) is 2.1%.
`CCC(=O)Nc1cccc(C2=NOC3(C2)C[C@@H](C(N)=O)N(C(=O)c2cc([N+](=O)[O-])cc([N+](=O)[O-])c2C)C3)c1` (stereo not given in full): the inhibition (reported as % activation of signal) is 4.19%.
As to `O=C(NCc1cccs1)c1cc(-c2ccccn2)nc2ccc(Br)cc12`, the inhibition (reported as % activation of signal) is 18.8%.
Under `COc1ccc(OC)c(NC(=O)c2cc(-c3cc(F)ccc3OCC3CCCO3)n[nH]2)c1` (stereo not given) stands 105% (active); under `CC1CCN(C(=O)C2CCN(S(=O)(=O)N3CCC4(CC3)OCCO4)CC2)CC1`, 1.13%; under `CN1CCN(C(=O)C(=O)c2cn(CC(=O)N3CCCC3)c3ccccc23)CC1`, 1.12%.
Take `O=C(NCCCN1CCOCC1)c1ccccc1NS(=O)(=O)c1ccc(F)cc1`: the inhibition (reported as % activation of signal) was 0.01%.
Under `CC1C(c2ccccc2)=[N+]([O-])C2(CCCC2)N1O` (stereo not given) stands 1.84%; under `CC(=O)N/C(=C/c1ccc(OC(F)F)cc1)C(=O)O`, -1.65%; under `CC(C)C(=O)Nc1ccc2c(c1)oc1ccccc12`, -5.97%.
Regarding `O=C1COc2ccc(NC(=O)N3CCN(c4ccc(F)cc4)CC3)cc2N1`, the inhibition (reported as % activation of signal) was -6.06%.
With `Cc1cc(O)c(Sc2ccccc2)c(=O)o1`, the inhibition (reported as % activation of signal) was 4.53%.
For the molecule `COc1ccc(CC(=O)NCc2nnc(SCC(=O)Nc3ncc(C)s3)n2C)cc1`, the inhibition (reported as % activation of signal) was -1.25%.
As to `CN(C(=O)CC1C(=O)NCCN1Cc1ccc(F)cc1Cl)C1CCCCC1` (stereo not given), the inhibition (reported as % activation of signal) is -5.76%.
`COc1ccc(-c2cc(NC=O)c3ncc(-c4cc(OC)c(OC)c(OC)c4)n3c2)c(OC)c1`: the inhibition (reported as % activation of signal) was -21.8%.
As for `CCOc1ccccc1-n1c(SCC(=O)N2CCCC2)nnc1-c1ccoc1C`, the inhibition (reported as % activation of signal) was 7.56%.
Consider `O=C(CCN1CCc2ccccc2C(O)(c2ccccc2)C1)c1ccc2c(c1)OCCO2` (stereo not given), for which the inhibition (reported as % activation of signal) is -2.82%.
Take `NC(=O)COC(=O)c1ccc2c(c1)C(=O)N(Cc1ccco1)C2=O`: the inhibition (reported as % activation of signal) was 1.59%.
To `C=C(C)C(=O)Nc1cccc(C2=NOC3(C2)C[C@H](C(N)=O)N(C(=O)C(c2ccccc2)c2ccccc2)C3)c1` (stereo not given in full) belongs 98.1% (active).
To `Cc1ccc(S(=O)(=O)CCC(=O)OCC(=O)NCCc2ccc(S(N)(=O)=O)cc2)cc1` belongs -1.16%; to `O=C(COC(=O)Cn1cnc2ccccc21)Nc1cccc2c1C(=O)c1ccccc1C2=O`, 27.5%.
As for `Cc1ccccc1-n1cc(CNC(=O)C2CCC(=O)N(C3CC3)C2)cn1` (stereo not given), the inhibition (reported as % activation of signal) is 0.34%.
Under `Cc1c(C(=O)NCc2ccc(C#N)cc2)sc(=O)n1Cc1ccc(C(=O)N(C)C)cc1` stands 4.99%; under `O=C1/C(=C\c2ccc([N+](=O)[O-])cc2)CS(=O)(=O)C/C1=C/c1ccc([N+](=O)[O-])cc1`, 101% (active); under `O=C(NCc1ccncc1)C1CCCN(S(=O)(=O)c2ccc(Br)cc2)C1` (stereo not given), -0.42%.
Consider `C[C@@H]1CN([C@H](C)CO)C(=O)CCCn2cc(nn2)CO[C@H]1CN(C)S(C)(=O)=O`, for which the inhibition (reported as % activation of signal) is 2.33%.
Turning to `Cc1ccc(Cc2cncc(O)c2)cc1S(=O)(=O)O`, the inhibition (reported as % activation of signal) was 50.3% (active).
To `COc1cccc(N2CCN(C(=O)C3CCCN(S(=O)(=O)c4cnc[nH]4)C3)CC2)c1` (stereo not given) belongs -15.4%; to `C#Cc1ccc(NC(=O)C2(C)CCN2C(=O)Cc2ccc(-c3ccccc3)cc2)cc1` (stereo not given), -17.3%; to `Cc1ccc(OCC(=O)Nc2ccc(-c3nnc(-c4ccco4)o3)cc2)cc1`, 56% (active).
`O=C(COC(=O)c1cnc(Cl)c(Cl)c1)NCc1ccco1`: the inhibition (reported as % activation of signal) was 30.3%.
Take `Cc1ccc(OCc2nnc(SC3CCc4ccccc4C3=O)n2C)cc1` (stereo not given): the inhibition (reported as % activation of signal) is -0.48%.
With `CC1CCN(C(=O)CCc2nnc3ccc(NCc4ccco4)nn23)CC1`, the inhibition (reported as % activation of signal) was -2.17%.
Turning to `Cc1cc2nc(-c3ccco3)c(Cc3cccc(F)c3)n2c(C)c1Br`, the inhibition (reported as % activation of signal) is 56.4% (active).
Take `CCC[C@@H]1C[C@@]1(CCC)[C@@H](NC(=O)c1ccccc1)c1ccc(C(=O)OC)cc1`: the inhibition (reported as % activation of signal) is -1.36%.
Turning to `O=C(CN1C(=O)/C(=C\c2ccccc2F)SC1=S)Nc1nc2ccccc2s1`, the inhibition (reported as % activation of signal) is -44.4%.
Consider `Cc1cc(C)nc(NS(=O)(=O)c2ccc(N/C=C\C(=O)c3cccs3)cc2)n1`, for which the inhibition (reported as % activation of signal) is -0.17%.
Take `O=C(CCNC(=O)c1ccccc1)NN=Cc1ccc(Br)o1`: the inhibition (reported as % activation of signal) is 50.6% (active).
On to `CCOC(=O)c1c(C)[nH]c2c1-c1ccccc1C(=O)C2=O`, for which the inhibition (reported as % activation of signal) is 93.5% (active).
Take `CC1(C)CC(=O)C(C=NCCC2=CCCCC2)=C(O)C1`: the inhibition (reported as % activation of signal) was 6.68%.
